The nature of assay [1]: A CellTox Green Cytotoxicity Assay to monitor cytotoxicity in HEK293 cells - 32 hour (AID 1224881). Also: nearly all actives have a fitted effect of over 40% in size. Summed up: (§1)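 HEK293 cells, 600/well, were preincubated 5 hours and then exposed to compounds at 37 C for up to 40 hours. A cell-impermeant cyanine dye staining dead-cell DNA was read by fluorescence at 0, 8, 16, 24, 32 and 40 h time points.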
A short description of assay [2]: A CellTox Green Cytotoxicity Assay to monitor cytotoxicity in HepG2 cells - 0 hour (AID 1224882). Also: nearly all actives have a fitted effect of over 35% in size. Summed up: (§2)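 HepG2 cells, 600/well, preincubated 5 h with CellTox Green dye, then exposed to Tox21 compounds in DMSO at 37 C for up to 40 h. Dead-cell DNA fluorescence read at the indicated time point.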
The nature of assay [3]: A CellTox Green Cytotoxicity Assay to monitor cytotoxicity in HepG2 cells - 32 hour (AID 1224883). Also: nearly all actives have a fitted effect of over 50% in size. Summed up:
as §2

A short description of assay [4]: A CellTox Green Cytotoxicity Assay to monitor cytotoxicity in HEK293 cells - 8 hour (AID 1224884). Also: nearly all actives have a fitted effect of over 35% in size. A digest of the protocol: as §1
Assay [5] can be described thus: qHTS RealTime-Glo MT Cell Viability Assay in HepG2 cells - 16 hour (AID 1224885). Also: nearly all actives have a fitted effect of over 50% in size. Summed up:
(§3)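 HepG2 cells (600/well) were dispensed with RealTime-Glo reagents, incubated 5 h at 37 °C, then treated with compounds in DMSO for up to 40 h. Nonlytic NanoLuc luminescence reflecting viable cells was read at each stated time point.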
For orientation: qHTS replaces the single test concentration by a dilution series.

Assay [6] in a line: qHTS RealTime-Glo MT Cell Viability Assay in HEK293 cells - 24 hour (AID 1224886). Also: top concentration of the series differs between compounds; nearly all actives have a fitted effect of over 50% in size. A digest of the protocol:
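HEK293 cells seeded with NanoLuc/prosubstrate reagent, rested 5 h at 37 C, then dosed and kept at 37 C up to 40 h. Nonlytic real-time luminescence from viable cells read at 0, 8, 16, 24, 32 and 40 h.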

A short description of assay [7]: qHTS RealTime-Glo MT Cell Viability Assay in HEK293 cells - 8 hour (AID 1224887). Also: top concentration of the series differs between compounds; nearly all actives have a fitted effect of over 50% in size. Summed up: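 600 cells/well were plated with the nonlytic NanoLuc/prosubstrate reagent, pre-incubated 5 h, then given 23 nL of compound in DMSO. Incubation at 37 C for 40 h, with luminescence from viable-cell-reduced substrate read repeatedly from 0 h.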
Assay [8] in a line: A CellTox Green Cytotoxicity Assay to monitor cytotoxicity in HEK293 cells - 16 hour (AID 1224888). Also: nearly all actives have a fitted effect of over 35% in size. Summed up: as §1
Assay [9] is described as follows: qHTS RealTime-Glo MT Cell Viability Assay in HepG2 cells - 0 hour (AID 1224889). Also: nearly all actives have a fitted effect of over 50% in size. A digest of the protocol: as §3
A short description of assay [10]: A CellTox Green Cytotoxicity Assay to monitor cytotoxicity in HepG2 cells - 8 hour (AID 1224890). Also: nearly all actives have a fitted effect of over 45% in size. Summed up:
as §2

Assay [11] can be described thus: qHTS assay to identify small molecule antagonists of the estrogen receptor alpha (ER-alpha) signaling pathway using the BG1 cell line in the presence of 0.1 nM 17-beta-estradiol - cell viability counter screen (AID 1259241). Also: nearly all actives have a fitted effect of over 40% in size. Summed up: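 Viability in VM7Luc4E2 cells after 22 hr compound exposure under 0.1 nM 17beta-estradiol stimulation, by CellTiter-Fluor.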
A short description of assay [12]: qHTS assay to identify small molecule antagonists of the androgen receptor (AR) signaling pathway using the MDA cell line in the presence of 0.5 nM R1881 - cell viability counter screen (AID 1259242). Also: nearly all actives have a fitted effect of over 45% in size. Summed up: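 MDA-kb2 cells (MMTV-luciferase, AR/GR responsive) were treated with compounds plus 0.5 nM R1881 (final) for 16 hr at 37C, 0% CO2. Viability was then read in the same wells as live-cell protease fluorescence (CellTiter-Fluor, 30 min).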

A short description of assay [13]: qHTS assay to identify small molecule HDAC inhibitors (AID 1259364). Also: nearly all actives have a fitted effect of over 45% in size. Also: potency is read from the fitted curve at half-maximal effect. Summed up:
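Wild-type HCT-116 cells, plated overnight at 37 C, exposed to compounds 2 hr at 37 C; luminogenic HDAC-Glo substrate then added 30 min at room temperature. Luminescence reports relative endogenous class I/II HDAC activity.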

Assay [14] is described as follows: qHTS assay to identify small molecule HDAC inhibitors - cell viability counter screen (AID 1259365). Summed up: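 Cytotoxicity was gauged in wild-type HCT-116 cells after a brief 2hr treatment with DMSO-dissolved compounds at 37C and 5% CO2, using CellTiter-Glo luminescence developed for 30min at room temperature.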
The nature of assay [15]: qHTS assay to identify small molecule agonists of the sonic hedgehog signaling (Shh) pathway - cell viability counter screen (AID 1259366). Also: nearly all actives have a fitted effect of over 50% in size. Summed up: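 Stable Gli1-Luc NIH/3T3 clone, 2,000 cells/well. Compound exposure 24hr at 37C. Read-out: CellTiter-Fluor fluorescence.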
Assay [16] can be described thus: qHTS assay to identify small molecule antagonists of the sonic hedgehog signaling (Shh) pathway - cell viability counter screen (AID 1259367). Also: nearly all actives have a fitted effect of over 55% in size. Summed up:
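NIH/3T3-derived Gli1-Luc reporter cells (2,000 per well) rested 4 hr at 37 C, then received DMSO compounds plus conditioned medium. After 23 hr of treatment, CellTiter-Fluor was added for 1 hr at 37C and fluorescence read.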

A short description of assay [17]: qHTS assay to identify small molecule agonists of the sonic hedgehog signaling (Shh) pathway (AID 1259368; calls by dose curve;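 also: NIH/3T3-derived 3T3Gli1-Luc cells carrying a stable Gli1-driven firefly luciferase reporter; series mostly up to about 92 µM; nearly all actives have a fitted effect of over 15% in size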). A digest of the protocol: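 NIH/3T3-derived 3T3Gli1-Luc cells with stably integrated Gli1-driven firefly luciferase, 2,000 cells/well, compounds added after 4 hr. Incubated 24 hr at 37C, 5% CO2; luminescence read after 30 min with luciferase reagent at room temperature.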

The target of assay [18] is Estrogen receptor (Homo sapiens) (UniProt P03372). In words: qHTS assay to identify small molecule antagonists of the estrogen receptor alpha (ER-alpha) signaling pathway using the BG1 cell line in the presence of 0.1 nM 17-beta-estradiol (AID 1259244). Also: nearly all actives have a fitted effect of over 50% in size. Summed up:
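VM7Luc4E2 cells (endogenous full-length ER-alpha, 4×ERE-luciferase), kept 5 days in phenol red-free, charcoal-stripped FBS medium; 4,000 cells/well. Compounds added with 0.1 nM (final) 17beta-estradiol, 22 hr at 37C; luminescence read with ONE-Glo after 30 min.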

Assay [19] is described as follows: qHTS assay to identify small molecule phospholipidosis (PLD) inducers (AID 1259344; active = well fitted curve in the direction sought with a large enough effect; an effect the other way counts as inactive or inconclusive). Summed up:
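HepG2 cells on collagen I, attached 4 h at 37 C, were co-treated with compound and LipidTOX Red dye for 24 h at 37 C, then fixed with paraformaldehyde plus Hoechst 33342 and imaged by high-content microscopy for phospholipid accumulation.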

The results in this text go back to PubChem BioAssay (Tox21).

SMILES strings stand for the structures. Records with an inconclusive call do not appear. Calls of active or inactive are those of the source. Unless noted, calls follow the shape of the dose curve; as a rule, active = well fitted curve in the direction sought with a large enough effect in the repeat runs; inconclusive = weak or mixed curves; inactive = no such curve, though single readings can be large; an effect the other way counts as inactive or inconclusive.

Estrogen receptor (Homo sapiens), sequence (P03372 whole entry, looked up): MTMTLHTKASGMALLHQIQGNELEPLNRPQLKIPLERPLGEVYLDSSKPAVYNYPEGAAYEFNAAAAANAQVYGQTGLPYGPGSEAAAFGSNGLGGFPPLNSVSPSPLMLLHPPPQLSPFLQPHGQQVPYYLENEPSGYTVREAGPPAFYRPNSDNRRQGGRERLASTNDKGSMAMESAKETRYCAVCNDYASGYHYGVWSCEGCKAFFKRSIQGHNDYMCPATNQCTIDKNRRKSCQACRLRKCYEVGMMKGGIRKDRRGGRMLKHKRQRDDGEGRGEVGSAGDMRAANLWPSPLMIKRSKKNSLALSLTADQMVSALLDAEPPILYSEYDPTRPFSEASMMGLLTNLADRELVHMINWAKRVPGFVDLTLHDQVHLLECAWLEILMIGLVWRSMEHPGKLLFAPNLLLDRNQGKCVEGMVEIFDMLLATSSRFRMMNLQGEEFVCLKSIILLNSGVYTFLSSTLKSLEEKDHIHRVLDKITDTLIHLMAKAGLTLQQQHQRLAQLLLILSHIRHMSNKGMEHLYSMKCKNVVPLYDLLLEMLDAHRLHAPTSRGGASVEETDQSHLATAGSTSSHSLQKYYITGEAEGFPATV

Take `CCCCS(=O)(=O)Cl`: the Potency result in [1], in assay [3], in [4], in assay [5], in assay [6] and in [7] was “inactive” in each case. Further, the Potency entry in assay [8], in [10], in assay [12], in [13], in assay [15] and in assay [16] was “inactive” throughout. The molecule was called inactive in assay [2], in assay [9], in assay [11], in assay [14] and in [17].
Regarding `CON(C)C(=O)Nc1ccc(Br)cc1`, the Potency entry in assay [1], in assay [3], in [4], in [5], in assay [6] and in [7] was “inactive” throughout. In addition, the Potency entry in [8], in assay [10], in assay [12], in assay [15] and in [16] was “inactive” each time. Besides, the outcome in [2], in assay [9], in assay [11], in assay [14] and in [17] was inactive. Besides, the Potency in [13] is 24.3 µM (active).
Take `CCOP(=S)(OCC)Oc1ccc(Cl)cc1Cl`: the Potency result in assay [1], in assay [3], in [4], in assay [5], in assay [6] and in assay [7] was “inactive” each time. Besides, the Potency entry in assay [8], in assay [10], in assay [12], in [18], in assay [13] and in assay [15] was “inactive” in each case. In assay [16], the Potency result was “inactive”. The outcome in assay [2], in [9], in [11], in assay [14] and in assay [17] was inactive.
In the case of `O=C1CCCCC1Cl` (centres undefined), the Potency result in assay [1], in assay [3], in assay [4], in assay [5], in assay [6] and in [7] was “inactive” each time. Further, the Potency result in assay [8], in assay [10], in assay [12], in assay [13], in assay [15] and in [16] was “inactive” throughout. Further, the molecule was classed as inactive in assay [2], in [9], in assay [11], in [14] and in [17].
`CC1NCCOC1c1ccccc1` (centres undefined): the Potency result in [1], in assay [3], in [4], in assay [5], in [6] and in assay [7] was “inactive” each time. The Potency entry in assay [10], in assay [12], in [18], in assay [19], in assay [15] and in [16] was “inactive” throughout. Also, the molecule was called inactive in assay [2], in assay [9], in assay [11], in assay [14] and in assay [17].
Take `C#CC(C)(C)O`: the Potency result in assay [1], in [3], in assay [4], in assay [5], in assay [6] and in assay [7] was “inactive” in each case. For the same molecule, the Potency entry in assay [8], in assay [10], in assay [12], in assay [13], in assay [15] and in assay [16] was “inactive” each time. The molecule was called inactive in [2], in assay [9], in [11], in assay [14] and in [17].
With `CCN[C@@H](C)Cc1cccc(C(F)(F)F)c1`, the Potency entry in [1], in [3], in [4], in [5], in [6] and in assay [7] was “inactive” throughout. In addition, the Potency result in assay [8], in [10], in assay [12], in assay [18], in [15] and in assay [16] was “inactive” each time. Besides, the outcome in assay [2], in assay [9], in [11], in [14] and in [17] was inactive.
As to `CCC(C)(C#N)N=NC(C)(C#N)CC` (centres undefined), the Potency result in [1], in [3], in assay [4], in [5], in [6] and in assay [7] was “inactive” throughout. Moreover, the Potency entry in assay [8], in assay [10], in assay [12], in assay [18], in assay [15] and in assay [16] was “inactive” in each case. Besides, the molecule was classed as inactive in assay [2], in assay [9], in [11], in [14] and in [17].
On to `COC(=O)c1ccccc1CS(=O)(=O)NC(=O)Nc1nc(OC)cc(OC)n1`, for which the Potency entry in assay [1], in assay [3], in assay [4], in [5], in assay [6] and in [7] was “inactive” in each case. For the same molecule, the Potency result in [8], in [10], in [12], in assay [18], in assay [15] and in assay [16] was “inactive” throughout. Besides, the molecule was called inactive in [2], in assay [9], in assay [11], in assay [14] and in [17].
